Records with an inconclusive call do not appear. Active and inactive are the calls of the source. Unless noted, calls come from the whole dose curve; as a rule, active = well fitted curve in the direction sought with a large enough effect in the repeat runs; inconclusive = weak or mixed curves; inactive = no such curve, though single readings can be large; an effect the other way counts as inactive or inconclusive.
What was measured:
[1] = qHTS assay to identify small molecule agonists of the hypoxia (HIF-1) signaling pathway - cell viability counter screen (AID 1224844; calls by dose curve; note: nearly all actives have a fitted effect of over 50% in size)
Outline: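 ME-180 HRE-bla cells, 2,000/well, 0.5% dialyzed FBS; 5 hr settle, 17 hr compound at 37C/5% CO2; CCF4-AM reporter read first, then CellTiter-Glo luminescence after 30 min RT.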

[2] = qHTS assay to identify small molecule agonists of H2AX (AID 1224845; active = well fitted activation curve with a large enough effect in the signal ratio in the repeat runs, not every such curve was filed as active; the % refers to the signal ratio)
Outline: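 Wild-type CHO-K1 cells plated overnight, then exposed 3 hr at 37C to compounds at 15 concentrations (0.76% DMSO). Lysed, then HTRF anti-pH2AX(S139)-cryptate/anti-H2AX-d2 detection after 24 hr at room temperature; emissions 665 and 620 nm.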

[3] = qHTS assay to identify small molecule agonists of the hypoxia (HIF-1) signaling pathway (AID 1224846; active = well fitted activation curve with a large enough effect in the signal ratio in the repeat runs, not every such curve was filed as active; the % refers to the signal ratio)
Outline: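 Cell line: CellSensor HRE-bla ME-180; 2,000 cells/well; 0.5% dialyzed FBS; 5 h preincubation; DMSO compound pin transfer; 17 h, 37C, 5% CO2; CCF4-AM added; bla FRET signal scored for activation.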

[4] = qHTS assay to identify small molecule agonists of H2AX - cell viability counter screen (AID 1224847; calls by dose curve; note: top concentration of the series differs between compounds; nearly all actives have a fitted effect of over 30% in size)
Outline: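 CHO-K1 wt, 1000 cells/well, o/n 37C; cpds 15 conc, 3 h 37C, 0.76% DMSO; CellTiter-Glo, 30 min RT, luminescence.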

[5] = qHTS RealTime-Glo MT Cell Viability Assay in HepG2 cells - 24 hour (AID 1224867); note: nearly all actives have a fitted effect of over 50% in size
Outline: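 Cell number in HepG2 cultures estimated from NanoLuc luminescence generated by metabolic reduction of a prosubstrate by living cells. The homogeneous, nonlytic format allowed repeated reads at 0, 8, 16, 24, 32 and 40 h of compound exposure.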

[6] = A CellTox Green Cytotoxicity Assay to monitor cytotoxicity in HEK293 cells - 0 hour (AID 1224869); note: nearly all actives have a fitted effect of over 50% in size
Outline: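 Nonlytic real-time cytotoxicity: HEK293 + CellTox Green reagent plated, 5 h preincubation, pintool compound addition (23 nL in DMSO), 37 C for 40 h, fluorescence measured at successive time points.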

[7] = qHTS RealTime-Glo MT Cell Viability Assay in HEK293 cells - 32 hour (AID 1224868); note: top concentration of the series differs between compounds; nearly all actives have a fitted effect of over 50% in size
Outline: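 Homogeneous bioluminescent viability format in HEK293 cells (600 cells/well). Following 5 h at 37 C/5% CO2, 23 nL compound was pintooled; the signal was measured repeatedly during 40 h incubation.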

[8] = qHTS RealTime-Glo MT Cell Viability Assay in HepG2 cells - 40 hour (AID 1224870); note: nearly all actives have a fitted effect of over 50% in size
Outline: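 HepG2 cells mixed with RealTime-Glo MT reagents (NanoLuc plus cell-permeant prosubstrate) were seeded at 600 cells/well, incubated 5 h at 37 C/5% CO2, then pinned with compounds in DMSO; nonlytic luminescence tracked viability during 40 h treatment.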
% is set by controls: 0 for no effect and ±100 for the full control effect.

C=Cc1ccccn1
inactive: outcome [1] | outcome [2] | outcome [3] | Potency [4] | outcome [5] | outcome [6]

Cc1ccc(C=O)cc1C
inactive: outcome [1] | outcome [2] | outcome [3] | Potency [4] | outcome [5] | Potency [7] | outcome [6] | outcome [8]

CCOC(=O)[C@H](CCc1ccccc1)N[C@@H](C)C(=O)N1C(=O)N(C)C[C@H]1C(=O)O
inactive: outcome [1] | outcome [2] | outcome [3] | Potency [4] | outcome [5] | Potency [7] | outcome [6] | outcome [8]

CC(C)C(=O)OCCc1ccccc1
inactive: outcome [1] | outcome [2] | outcome [3] | Potency [4] | outcome [5] | Potency [7] | outcome [6] | outcome [8]

N[C@@H](CCC(=O)N[C@@H](CS)C(=O)NCC(=O)O)C(=O)O
inactive: activity change, negative = cytotoxicity [1] 2.76% [at 15.8 µM] | activation (H2AX phosphorylation) [2] -1.53% [at 31.6 µM] | activation [3] -0.104% [at 15.8 µM] | activity change, negative = cytotoxicity [4] 0.69% [at 31.6 µM] | activity change, negative = cytotoxicity [5] 0.707% [at 15.8 µM] | activity change, negative = cytotoxic [7] 7.09% [at 15.8 µM] | cytotoxicity [6] 0.542% [at 15.8 µM] | activity change, negative = cytotoxic [8] -0.349% [at 15.8 µM]

CC(C)N(c1ccccc1)C(C)C
inactive: outcome [1] | outcome [2] | outcome [3] | Potency [4] | outcome [5] | Potency [7] | outcome [6] | outcome [8]

O=C(OCC1(COC(=O)c2cccnc2)CCCC(COC(=O)c2cccnc2)(COC(=O)c2cccnc2)C1O)c1cccnc1
inactive: outcome [1] | outcome [2] | outcome [3] | Potency [4] | outcome [5] | outcome [6] | outcome [8]

Cc1ccccc1C(=O)Nc1ccc(C(=O)N2CCCC(N(C)C)c3ccccc32)cc1 (stereo not drawn)
inactive: outcome [1] | outcome [2] | outcome [3] | Potency [4] | outcome [5] | outcome [6] | outcome [8]

Cc1[nH]cnc1-c1ccc(Cl)cc1
inactive: outcome [1] | outcome [2] | outcome [3] | Potency [4] | outcome [5] | outcome [6] | outcome [8]

CC(=O)Nc1cccc(C)c1
inactive: outcome [1] | outcome [2] | outcome [3] | Potency [4] | outcome [5] | outcome [6] | outcome [8]

O=C(OCC(COC(=O)c1cccnc1)(COC(=O)c1cccnc1)COC(=O)c1cccnc1)c1cccnc1
inactive: outcome [1] | outcome [2] | outcome [3] | Potency [4] | outcome [5] | Potency [7] | outcome [6] | outcome [8]

C=C(C)C1CCC(C)(O)CC1 (stereo not drawn)
inactive: outcome [1] | outcome [2] | outcome [3] | Potency [4] | outcome [5] | outcome [6] | outcome [8]

COc1ccc(S(=O)(=O)N2c3ccc(Cl)cc3[C@@](O)(c3ccccc3Cl)[C@H]2C(=O)N2CCC[C@@H]2C(N)=O)cc1OC
inactive: outcome [1] | outcome [2] | outcome [3] | Potency [4] | outcome [5] | outcome [6] | outcome [8]

O=C(NCCc1c[nH]c2ccccc12)c1cccnc1
inactive: outcome [1] | outcome [2] | outcome [3] | Potency [4] | outcome [5] | Potency [7] | outcome [6] | outcome [8]

O=C(O)C(=O)Cc1ccccc1
inactive: outcome [1] | outcome [2] | outcome [3] | Potency [4] | outcome [5] | Potency [7] | outcome [6] | outcome [8]

O=C(CCN1CCN(CCO)CC1)N1c2ccccc2Sc2ccc(C(F)(F)F)cc21
inactive: outcome [1] | outcome [2] | outcome [3] | Potency [4] | outcome [5] | Potency [7] | outcome [6] | outcome [8]

Nc1ncnc(Nc2ccccc2)n1
inactive: outcome [1] | outcome [2] | outcome [3] | Potency [4] | outcome [5] | Potency [7] | outcome [6] | outcome [8]

C=C(C)C(=O)OCCN(CC)CC
inactive: outcome [1] | outcome [2] | outcome [3] | Potency [4] | outcome [5] | Potency [7] | outcome [6] | outcome [8]

O=C1CCCC(=O)O1
inactive: outcome [1] | outcome [2] | outcome [3] | Potency [4] | outcome [5] | Potency [7] | outcome [6] | outcome [8]

COCCOCCOCCOCCO
inactive: outcome [1] | outcome [2] | outcome [3] | Potency [4] | outcome [5] | Potency [7] | outcome [6] | outcome [8]

Oc1ccccc1-c1nnco1
inactive: outcome [1] | outcome [2] | outcome [3] | Potency [4] | outcome [5] | Potency [7] | outcome [6] | outcome [8]

COc1cc2c(cc1OC)C(=O)CC2
inactive: outcome [1] | outcome [2] | outcome [3] | Potency [4] | outcome [5] | Potency [7] | outcome [6] | outcome [8]

CC(CN)CC(C)(C)CCN (stereo not drawn)
inactive: outcome [1] | outcome [2] | outcome [3] | Potency [4] | outcome [5] | outcome [6] | outcome [8]

COCCc1ccc(OCC2CO2)cc1 (stereo not drawn)
inactive: outcome [1] | outcome [2] | outcome [3] | Potency [4] | outcome [5] | Potency [7] | outcome [6] | outcome [8]
